Test results reported in PubChem BioAssay (NCATS).
“And” between values parts separate entries of the source, which are not always exact repeats. Identical values can stand only once. Records with an inconclusive call do not appear. The source made the active and inactive calls. Unless noted, calls follow the shape of the dose curve; as a rule, active = well fitted curve in the direction sought with a large enough effect; inconclusive = small, poorly fitted or top-dose-only effect, or another doubt; inactive = no such curve, though single readings can be large; an effect the other way counts as inactive or inconclusive.

Experiments:
[1] = qHTS of Nrf2 Activators: LOPAC Validation (AID 624149); also: 0% is about no effect
How it was run: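 Cells (AREc32_Fluc) are plated at 1000 per well in OPTI-MEM containing 5% FBS and left overnight. Compounds are pinned in and incubated 24 hr at 37 deg C, and firefly luciferase is detected with Steady-Glo.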

[2] = molecular target: Arylsulfatase A (Homo sapiens) (UniProt P15289); assay: qHTS screen for enhancers of Arylsulfatase A (ASA1): LOPAC Validation Assay (AID 720538)
Sequence of Arylsulfatase A (Homo sapiens) (P15289 whole entry, looked up): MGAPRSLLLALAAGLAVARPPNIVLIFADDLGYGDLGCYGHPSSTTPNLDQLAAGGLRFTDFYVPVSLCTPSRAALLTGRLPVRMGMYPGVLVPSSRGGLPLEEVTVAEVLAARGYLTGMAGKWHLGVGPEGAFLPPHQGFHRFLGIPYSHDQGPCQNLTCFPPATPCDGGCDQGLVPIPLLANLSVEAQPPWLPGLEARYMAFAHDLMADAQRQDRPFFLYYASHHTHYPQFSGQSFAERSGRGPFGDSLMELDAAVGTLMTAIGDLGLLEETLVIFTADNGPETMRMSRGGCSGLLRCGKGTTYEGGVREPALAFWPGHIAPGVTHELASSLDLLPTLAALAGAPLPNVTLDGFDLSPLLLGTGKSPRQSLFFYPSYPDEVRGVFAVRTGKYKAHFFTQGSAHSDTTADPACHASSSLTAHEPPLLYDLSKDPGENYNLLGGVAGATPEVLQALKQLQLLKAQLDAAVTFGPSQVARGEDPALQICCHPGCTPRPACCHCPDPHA
How it was run: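 SV40-transformed fibroblasts from an MLD patient (ASA-I179S) were treated with compound for 48 h at 37 C. They were then lysed with 0.5 mM pNCS substrate (final) for 14 h at room temperature and stopped with NaOH; signal read by fluorescence (Ex 525/Em 598 nm), with increase denoting enhanced activity.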

[3] = qHTS for compounds that reverse cellular toxicity of Amyloid beta (A-beta) peptide in yeast: LOPAC Validation Assay (AID 720559);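 also: plate controls were DMSO for no effect and equimolar ferric chloride plus clioquinol rescue for full effect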
How it was run: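 Yeast expressing toxic A-beta grown with pinned compounds at 30 C for 48 hr. Growth measured as absorbance at 600 nm; data normalized to DMSO and to an equimolar FeCl3/clioquinol mixture as positive control.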

[4] = qHTS for Activators of Parkin Expression: LOPAC Validation Assay (NLuc Reporter) (AID 720572;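 also: 0% = DMSO and 100% = positive control compound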)
How it was run: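 Cells harboring the Parkin-promoter coincidence reporter were treated for 24 h at seven concentrations. NLuc output was measured sequentially after the FLuc channel and scaled between DMSO and positive control values.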

[5] = qHTS for Activators of Parkin Expression: LOPAC Validation Assay (FLuc Reporter) (AID 720573;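 also: 0% = DMSO and 100% = positive control compounds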)
How it was run: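 Neuronal cell line stably expressing FLuc/NLuc coincidence reporter under the Parkin promoter, 1,500 cells/well, dosed 24 h after seeding in 7-point series for 24 h at 37 C. FLuc luminescence read; normalized to DMSO and positive control (100%).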

[6] = molecular target: T1, Hexokinase-4 (Homo sapiens) + Glucokinase regulatory protein (Homo sapiens) (UniProt P35557+Q14397); assay: qHTS assay for inhibitors of recombinant human GCK-GKRP interaction: Diaphorase-coupled assay (AID 743205); also: potency is read from the fitted curve at half-maximal effect
T1 sequence (P35557 whole entry, looked up): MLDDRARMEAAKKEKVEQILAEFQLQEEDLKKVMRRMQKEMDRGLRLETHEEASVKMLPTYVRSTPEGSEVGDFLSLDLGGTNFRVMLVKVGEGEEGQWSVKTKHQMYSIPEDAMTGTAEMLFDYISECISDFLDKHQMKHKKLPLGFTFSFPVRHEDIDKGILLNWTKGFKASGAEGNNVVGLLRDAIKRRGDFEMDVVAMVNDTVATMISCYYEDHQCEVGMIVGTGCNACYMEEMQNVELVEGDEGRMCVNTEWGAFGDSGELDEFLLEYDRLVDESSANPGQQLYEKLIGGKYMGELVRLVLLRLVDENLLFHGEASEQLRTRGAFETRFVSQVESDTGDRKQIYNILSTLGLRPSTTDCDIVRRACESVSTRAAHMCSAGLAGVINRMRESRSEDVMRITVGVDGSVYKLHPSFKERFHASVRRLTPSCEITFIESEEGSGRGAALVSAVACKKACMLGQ
T1 sequence (Q14397 whole entry, looked up): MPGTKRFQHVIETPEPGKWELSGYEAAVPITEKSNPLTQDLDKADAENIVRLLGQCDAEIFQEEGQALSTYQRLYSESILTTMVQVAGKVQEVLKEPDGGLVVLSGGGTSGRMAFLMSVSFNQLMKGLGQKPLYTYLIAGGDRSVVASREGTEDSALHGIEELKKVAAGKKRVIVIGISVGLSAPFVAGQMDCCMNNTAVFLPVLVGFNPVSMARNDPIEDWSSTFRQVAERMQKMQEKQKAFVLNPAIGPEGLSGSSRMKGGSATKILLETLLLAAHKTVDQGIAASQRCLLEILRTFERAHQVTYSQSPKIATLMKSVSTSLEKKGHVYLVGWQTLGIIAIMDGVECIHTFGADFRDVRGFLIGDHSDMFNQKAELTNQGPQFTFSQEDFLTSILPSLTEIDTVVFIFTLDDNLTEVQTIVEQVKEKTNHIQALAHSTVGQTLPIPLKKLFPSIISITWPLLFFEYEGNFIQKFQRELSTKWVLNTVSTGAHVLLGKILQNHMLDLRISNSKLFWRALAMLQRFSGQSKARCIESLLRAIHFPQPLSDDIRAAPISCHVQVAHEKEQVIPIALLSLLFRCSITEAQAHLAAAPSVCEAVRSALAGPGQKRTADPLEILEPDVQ
How it was run: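 Compounds pre-incubated 20 min with substrate, then 10 nM GST-GCK with 10 nM FLAG-GKRP added. GCK activity coupled via G6PDH and diaphorase to resorufin (5 mM glucose, 0.4 mM ATP, 0.15 mM NADP+, pH 7.6), read kinetically over 30 minutes at Ex 525/Em 590 nm.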

[7] = molecular target: T1, Hexokinase-4 (Homo sapiens) + Glucokinase regulatory protein (Homo sapiens); assay: qHTS assay for inhibitors of recombinant human GCK-GKRP interaction: ADP-Glo assay (AID 743206);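 also: plate controls were DMSO plus enzyme for no effect and no enzyme for full effect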
How it was run: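 Pin-transferred compounds meet a 15 nM GST-GCK/15 nM FLAG-GKRP/2 uM S6P mix (dispense concentrations). ATP is then added to 0.4 mM final with 5 mM glucose, and the reaction runs 60 min at room temperature. ADP is quantified luminescently.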

[8] = HTS Assay for Allosteric Antagonists of the Human D2 Dopamine Receptor: Hit Validation in HTRF (AID 624455); also: potency is read from the fitted curve at half-maximal effect;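 also: stable D1 dopamine receptor cell line scored for blocking the D1 response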
How it was run: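 Inhibition of the D1-mediated response is measured by HTRF in cells that stably express the D1 dopamine receptor. Compounds reaching this step are hits from calcium-flux antagonism testing at EC80 dopamine in inducible Hek293 Trex D2 cells.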

[9] = qHTS assay for small molecule agonists of the antioxidant response element (ARE) signaling pathway (AID 651741; active = well fitted activation curve with a large enough effect in the signal ratio; the % refers to the signal ratio; also: potency is read from the fitted curve at half-maximal effect; as to activation: % of control where 0% means no effect)
How it was run: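 Reporter: beta-lactamase under ARE, stably in HepG2. Exposure: 16 h, 37 C, compounds delivered in DMSO by pin tool after 5 h cell preincubation. Readout: FRET substrate fluorescence after 2 h at RT.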

[10] = qHTS assay for small molecule activators of the nuclear factor-kappa B (NF-kB) signaling pathway (AID 651749; active = well fitted activation curve with a large enough effect in the signal ratio; the % refers to the signal ratio; also: series mostly up to about 77 µM; % of control where 0% means no effect); settings: NF-kB-bla ME-180 cells, beta-lactamase FRET ratio, 16 h; stronger effect = higher value
How it was run: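 Human ME-180 cervical cells with an NF-kB-bla construct; compounds added via 23 nL pin transfer, DMSO as vehicle; incubation 16 hr. Reporter activity measured by FRET disruption.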

[11] = qHTS assay for small molecule disruptors of the mitochondrial membrane potential - 5 hr assay (AID 651755; calls by dose curve; also: % is scaled to controls: 0 for no effect and ±100 for the full control effect; nearly all actives have a fitted effect of over 40% in size)
How it was run: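 Seed HepG2 overnight, add compound, incubate 5 hr at 37C and 5% CO2, stain 30 min with Mito-MPS, then measure monomer (490/535 nm) and aggregate (540/590 nm) fluorescence.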

[12] = molecular target: Tumor necrosis factor (Homo sapiens) (UniProt P01375); assay: qHTS assay to identify small molecules that stimulate Tumor Necrosis Factor-alpha (TNF-alpha) secretion (AID 651757; active = well fitted curve in the direction sought with a large enough effect in the signal ratio; the % refers to the signal ratio; also: 0% is about no effect)
Sequence of Tumor necrosis factor (Homo sapiens) (P01375 whole entry, looked up): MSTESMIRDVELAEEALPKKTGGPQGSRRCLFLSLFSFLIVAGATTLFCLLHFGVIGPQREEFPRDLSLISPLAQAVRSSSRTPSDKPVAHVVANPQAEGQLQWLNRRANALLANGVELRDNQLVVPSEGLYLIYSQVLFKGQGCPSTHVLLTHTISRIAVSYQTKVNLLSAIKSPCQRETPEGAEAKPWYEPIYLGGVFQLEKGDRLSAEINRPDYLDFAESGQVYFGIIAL
How it was run: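 Human monocytic THP-1 cells are plated, treated with compound and held at 37 C for 17 hrs. Labeled anti-TNF-alpha antibody mixture is then added; after 3 hr at room temperature, TR-FRET signal reports secreted TNF-alpha.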

[13] = qHTS assay for environmental chemicals that activate the Aryl hydrocarbon Receptor (AhR) signaling pathway (AID 651777); settings: 1A2-DRE human hepatoma cells, luciferase, 24 h; activation: stronger effect = higher value; also: % of control where 0% means no effect; nearly all actives have a fitted effect of over 15% in size
How it was run: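 Human hepatoma 1A2-DRE cells, stably carrying a dioxin response element and CYP1A2 promoter driving luciferase, were exposed to compounds for 24 hr at 37 C and 5% CO2. Luciferase signal was then read after 30 min One-Glo at room temperature.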

[14] = molecular target: Peroxisome proliferator-activated receptor alpha (Homo sapiens) (UniProt Q07869); assay: qHTS assay for small molecule agonists of the peroxisome proliferator-activated receptor alpha (PPARalpha) signaling pathway (AID 651778); settings: PathHunter PPARalpha complementation, chemiluminescence, 6 h; stronger effect = higher value; also: % of control where 0% means no effect
Sequence of Peroxisome proliferator-activated receptor alpha (Homo sapiens) (Q07869 whole entry, looked up): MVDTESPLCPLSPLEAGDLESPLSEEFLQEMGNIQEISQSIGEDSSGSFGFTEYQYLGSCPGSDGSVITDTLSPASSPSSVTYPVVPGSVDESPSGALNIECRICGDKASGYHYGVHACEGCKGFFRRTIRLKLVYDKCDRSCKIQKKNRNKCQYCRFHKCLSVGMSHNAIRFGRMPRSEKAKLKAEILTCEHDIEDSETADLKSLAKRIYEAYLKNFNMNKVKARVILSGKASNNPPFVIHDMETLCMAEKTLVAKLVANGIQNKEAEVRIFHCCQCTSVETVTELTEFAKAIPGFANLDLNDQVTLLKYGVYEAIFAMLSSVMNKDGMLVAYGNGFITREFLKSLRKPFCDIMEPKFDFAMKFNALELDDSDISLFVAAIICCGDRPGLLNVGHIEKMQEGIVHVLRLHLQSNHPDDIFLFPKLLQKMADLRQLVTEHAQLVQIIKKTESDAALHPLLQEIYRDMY
How it was run: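 Cells plated at 2,000/well and held overnight at 37 C, 5% CO2, then compound added by pin tool for 6 hr; after PathHunter detection reagent and 60 min at room temperature, chemiluminescence from enzyme complementation was read.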

[15] = qHTS assay for small molecule agonists of the antioxidant response element (ARE) signaling pathway measured by Nrf2-dependant transcriptional activity (AID 720636; active = well fitted curve in the direction sought with a large enough effect in the repeat runs; an effect the other way counts as inactive or inconclusive; also: % of control where 0% means no effect)
How it was run: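 ARE-luc HepG2 cells carrying an Nrf2-responsive luciferase reporter were plated in medium with 1% dialyzed FBS, left 6 hr at 37 C to attach, then exposed to compound for 16 hr. Luciferase luminescence was read after ONE-Glo addition.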

[16] = qHTS assay for small molecule antagonists of the retinoid-related orphan receptor gamma (ROR-gamma) signaling pathway - cell viability counter screen (AID 720652; active = well fitted curve in the direction sought with a large enough effect in the repeat runs; an effect the other way counts as inactive or inconclusive;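 also: compound exposure lasted 16 hr before ATP read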; also: potency is read from the fitted curve at half-maximal effect)
How it was run: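 Steps: seed CHO cells bearing TET-inducible ROR and ROR response element-luciferase; rest 5 hr at 37 C; add compound, then doxycycline; incubate 16 hr; add CellTiter-Glo and read luminescence as ATP-based viability.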

[17] = qHTS assay for small molecule activators of the p53 signaling pathway (AID 651743; active = well fitted activation curve with a large enough effect in the signal ratio, not every such curve was filed as active; the % refers to the signal ratio; also: series mostly up to about 92 µM; % of control where 0% means no effect); settings: HCT-116 p53RE-bla, beta-lactamase FRET ratio, 16 h; activation: stronger effect = higher value
How it was run: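 Agonist-mode quantitative HTS in HCT-116 cells carrying a p53-response-element beta-lactamase reporter; 16 h compound treatment at 37 C, then FRET substrate loading for 2 h at room temperature and fluorescence read.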

[18] = qHTS assay to identify small molecules that stimulate interleukin-8 (IL-8) secretion (AID 651758; active = well fitted activation curve with a large enough effect in the signal ratio; the % refers to the signal ratio; also: 0% is about no effect)
How it was run: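 Quantitative HTS in THP-1 monocytic cells at 2000 cells per well, with 16 hrs compound incubation at 37 C. IL-8 in the medium was then quantified by HTRF immunoassay, read after 1-3 hrs at room temperature.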

[19] = molecular target: Nuclear receptor ROR-gamma (Homo sapiens) (UniProt P51449); assay: qHTS assay for small molecule antagonists of the retinoid-related orphan receptor gamma (ROR-gamma) signaling pathway (AID 651802);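 also: CHO cells with doxycycline-induced ROR-gamma expression; series mostly up to about 92 µM; % is scaled to controls: 0 for no effect and ±100 for the full control effect; nearly all actives have a fitted effect of over 60% in size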
Sequence of Nuclear receptor ROR-gamma (Homo sapiens) (P51449 whole entry, looked up): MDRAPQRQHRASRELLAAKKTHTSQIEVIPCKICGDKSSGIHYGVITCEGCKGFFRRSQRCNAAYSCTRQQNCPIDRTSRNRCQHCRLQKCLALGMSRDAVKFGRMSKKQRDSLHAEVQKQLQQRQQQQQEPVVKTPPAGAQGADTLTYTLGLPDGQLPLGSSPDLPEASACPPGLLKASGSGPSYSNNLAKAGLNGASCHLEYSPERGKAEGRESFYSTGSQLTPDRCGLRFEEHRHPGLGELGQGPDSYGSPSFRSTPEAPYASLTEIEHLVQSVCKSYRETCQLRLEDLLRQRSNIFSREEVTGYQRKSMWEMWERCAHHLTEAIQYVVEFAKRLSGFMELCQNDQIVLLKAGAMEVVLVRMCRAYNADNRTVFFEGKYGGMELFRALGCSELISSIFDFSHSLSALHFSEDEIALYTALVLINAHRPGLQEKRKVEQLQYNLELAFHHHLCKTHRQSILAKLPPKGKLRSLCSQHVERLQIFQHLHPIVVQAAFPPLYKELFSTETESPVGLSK
How it was run: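 Steps: cells dispensed; compound or DMSO transferred by pin tool; doxycycline added to induce the ROR response element-driven luciferase; plates held 16hr at 37C; ONE-Glo added and luminescence measured.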

[20] = qHTS assay for small molecule agonists of the antioxidant response element (ARE) signaling pathway measured by Nrf2-dependant transcriptional activity - cell viability counter screen (AID 720653; active = well fitted curve in the direction sought with a large enough effect in the repeat runs; an effect the other way counts as inactive or inconclusive; also: % is scaled to controls: 0 for no effect and ±100 for the full control effect); settings: ARE-bla HepG2 viability, CellTiter-Glo ATP luminescence, 16 h; max response: stronger effect = lower value
How it was run: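 ARE-bla HepG2 cells (2,000/well) rested 5 hrs at 37C/5% CO2, then exposed to compounds in DMSO for 16 hrs. Viability was read in the same wells as intracellular ATP by luminescence, 30 min at room temperature after reagent addition.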

CC(C)NP(=O)(NC(C)C)OP(=O)(NC(C)C)NC(C)C
inactive: Potency [1] | Potency [2] | outcome [3] | Potency [4] | outcome [5] | Potency [6] | outcome [7]

CCCN(CCC)C1CCc2cccc(O)c2C1 (centres undefined)
inactive: Potency [1] | Potency [2] | outcome [3] | Potency [4] | outcome [5] | Potency [6] | outcome [7]

Oc1ccc2c3c1O[C@H]1c4[nH]c5ccccc5c4C[C@@]4(O)C(C2)N(CC2CC2)CCC314 (some centres undefined)
inactive: Potency [1] | Potency [8] | Potency [6]

N[C@@]1(C(=O)O)CC[C@@H](C(=O)O)C1
inactive: Potency [1] | Potency [2] | outcome [3] | Potency [4] | outcome [5] | Potency [6] | outcome [7]

COc1ccc2c(c1)C13CCCCC1C(C2)N(C)CC3 (centres undefined)
inactive: Potency [1] | Potency [2] | outcome [3] | Potency [4] | outcome [5] | Potency [6] | outcome [7]

NCCc1ccc(S(=O)(=O)F)cc1
inactive: Potency [1] | Potency [2] | outcome [3] | Potency [4] | outcome [5] | Potency [6] | outcome [7]

C[N+](C)(C)CCOC(=O)CBr
inactive: Potency [1] | Potency [8] | Potency [4] | outcome [5] | Potency [6] | outcome [7]

Clc1cc(I)cc(Cl)c1NC1=NCCN1
inactive: Potency [1] | Potency [2] | outcome [3] | Potency [4] | outcome [5] | Potency [6] | outcome [7]

CN1CC[C@@]2(C)c3cc(OC(=O)Nc4ccccc4)ccc3N(C)[C@@H]12
inactive: Potency [1] | Potency [2] | outcome [3] | outcome [5] | Potency [6] | outcome [7]

CCCN1CC[C@@H]2c3cc(O)ccc3CC[C@@H]21
inactive: Potency [1] | Potency [2] | outcome [3] | Potency [4] | outcome [5] | Potency [6] | outcome [7]

COc1ccc2c(c1O)-c1cccc3c1[C@@H](C2)N(C)CC3
inactive: Potency [1] | Potency [2] | outcome [3] | Potency [4] | outcome [5] | Potency [6] | outcome [7]

CCCN(CCC)[C@@H]1CCc2cccc(O)c2C1
inactive: Potency [1] | Potency [2] | outcome [3] | Potency [4] | outcome [5] | Potency [6] | outcome [7]

O=C1C=CC(=O)C=C1
active: Potency [9] 47.3 µM | Potency [16] 26.6 µM
inactive: Potency [1] | activation [10] -1.25% | Potency [11] | outcome [12] | activation [13] 1.56% | max response [14] -5.62% | outcome [3] | outcome [5] | Potency [15] | Potency [6] | outcome [7]

NCC(O)c1cc(O)c(O)cc1F (centres undefined)
inactive: Potency [1] | Potency [4] | outcome [5] | Potency [6] | outcome [7]
active: Potency [8] 0.326 µM

NCCCP(=O)(O)O
inactive: Potency [1] | Potency [2] | Potency [4] | outcome [5] | Potency [6] | outcome [7]

C[N+](C)(C)CC#CCN1CCCC1=O
inactive: Potency [1] | Potency [2] | Potency [4] | outcome [5] | Potency [6] | outcome [7]

S=C=S
inactive: Potency [9] | activation [17] -0.789% | activation [10] -0.146% | Potency [11] | outcome [12] | Potency [18] | activation [13] 0.646% | max response [14] -4.15% | Potency [19] | Potency [15] | Potency [16] | max response [20] -6.45%

CCCCCCCCCCCCCC(=O)O[C@@H]1[C@@H](C)[C@@]2(O)[C@@H](C=C(CO)C[C@@]3(O)C(=O)C(C)=C[C@@H]23)C2C(C)(C)[C@@]21OC(C)=O (some centres undefined)
inactive: Potency [1] | Potency [2] | Potency [4] | outcome [5] | Potency [6] | outcome [7]

CC(C)(O)[C@@H]1C2OC(=O)[C@@H]1[C@]1(O)C[C@H]3O[C@]34C(=O)O[C@H]2[C@]14C (tested in a mixture with another compound)
inactive: Potency [1] | Potency [2] | outcome [5] | Potency [6] | outcome [7]

N=C(N)c1ccc(CS(=O)(=O)F)cc1
inactive: Potency [1] | outcome [3] | Potency [4] | outcome [5] | Potency [6] | outcome [7]

O=[N+]([O-])/C=C/c1ccc2c(c1)OCO2
inactive: Potency [1] | outcome [3] | Potency [4] | outcome [5] | Potency [6] | outcome [7]

C[C@@H]1O[C@@H](O[C@H]2C[C@@H](O)[C@]3(CO)[C@@H]4C(CC[C@]3(O)C2)[C@@]2(O)CC[C@H]([C@@H]3COC(=O)C3)[C@@]2(C)C[C@H]4O)[C@H](O)[C@H](O)[C@H]1O (some centres undefined)
inactive: Potency [1] | Potency [4] | outcome [5] | Potency [6] | outcome [7]

O=c1c2ccccc2[se]n1-c1ccccc1
active: Potency [6] 14.1 µM
inactive: Potency [8] | Potency [2] | Potency [4] | outcome [5] | outcome [7]

OC1CCCCC1N1CCC(c2ccccc2)CC1 (centres undefined)
inactive: Potency [1] | Potency [2] | Potency [4] | outcome [5] | Potency [6] | outcome [7]

NC(=O)c1cc(N2CC2)c([N+](=O)[O-])cc1[N+](=O)[O-]
inactive: Potency [1] | outcome [3] | Potency [4] | outcome [5] | Potency [6] | outcome [7]

NC(=O)c1ccc(OCC(O)CN2CC=C(c3ccc(F)cc3)CC2)cc1 (centres undefined)
inactive: Potency [1] | Potency [2] | Potency [4] | outcome [5] | Potency [6] | outcome [7]

O=[N+]([O-])c1ccccc1
inactive: Potency [9] | activation [17] 2.6% and -2.69% | activation [10] -0.285% and -0.296% | Potency [11] | outcome [12] | activation [13] -1.49% and 0.199% | max response [14] 0.135% and -4.33% | Potency [19] | Potency [15] | Potency [16] | max response [20] -3.95% and -3.49%
